In PubChem BioAssay AID1159580 (chemical genetic matrix, 2015):
Where “and” joins values, the source holds several entries; their conditions need not be identical. Equal entries are not always repeated. The whole screen tested about 5,500 compounds, of which about 2,000 (36%) were called active. Not shown: some 18% with an inconclusive outcome. This is one part of the list. Unmarked numbers belong to inactive results. No stated cut-off is given here; in the data, active means normalized growth mostly below about 0.91 (no sharp cut-off); inconclusive means no clear call, values can overlap the other calls; inactive means mostly above about 0.92.

Experiment: chemical genetic growth profiling, strain panel (AID 1159580);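 further: tested at 20 µM; growth read once vehicle control cultures reached saturation at 30 °C; 1 = growth at the plate median or of vehicle wells; lower values mean less growth of the strain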
Settings: S. cerevisiae deletion strains, growth OD

For `CC(C)N(CCC(C(N)=O)(c1ccccc1)c1ccccn1)C(C)C` (stereo not drawn), the normalized growth (locus YJR066W, strain TOR1, hits give low values) was 0.994, the normalized growth (locus YJR075W, strain HOC1, hits give low values) was 1.02 and the normalized growth (locus YKL009W, strain mrt4, hits give low values) was 0.97. It also gave a normalized growth (locus YKL068W, hits give low values) of 0.98, a normalized growth (locus YKL085W, strain MDH1 (second series), hits give low values) of 0.988 and a normalized growth (locus YKL085W, strain MDH1, hits give low values) of 0.988. The normalized growth (locus YKL160W, strain elf1, hits give low values) was 0.139 (active), the normalized growth (locus YKR001C, strain vps1, hits give low values) was 0.988 and the normalized growth (locus YKR026C, strain gcn3, hits give low values) was 0.441 (active). For the same compound, the normalized growth (locus YKR091W, strain srl3, hits give low values) was 0.559 (active), the normalized growth (locus YLL001W, strain dnm1, hits give low values) was 0.0623 (active) and the normalized growth (locus YLL026W, hits give low values) was 0.0653 (active). The normalized growth (locus YLL041C, strain sdh2, hits give low values) was 0.411 (active), the normalized growth (locus YLR027C, strain aat2, hits give low values) was 0.0601 (active) and the normalized growth (locus YLR039C, strain RIC1, hits give low values) was 0.972. The normalized growth (locus YLR058C, strain SHM2, hits give low values) was 0.979, the normalized growth (locus YLR102C, strain apc9, hits give low values) was 0.987 and the normalized growth (locus YLR113W, strain HOG1, hits give low values) was 1.06. For the same compound, the normalized growth (locus YLR221C, strain rsa3, hits give low values) was 0.0673 (active), the normalized growth (locus YLR258W, strain gsy2, hits give low values) was 0.0927 (active) and the normalized growth (locus YLR262C, strain YPT6 (second series), hits give low values) was 0.0974 (active). For the same compound, the normalized growth (locus YLR262C, strain YPT6, hits give low values) was 0.963, the normalized growth (locus YLR268W, strain sec22, hits give low values) was 0.999 and the normalized growth (locus YLR320W, strain mms22, hits give low values) was 0.104 (active). The normalized growth (locus YLR330W, strain CHS5, hits give low values) was 0.989, the normalized growth (locus YLR342W, strain FKS1 (second series), hits give low values) was 1.02 and the normalized growth (locus YLR342W, strain FKS1, hits give low values) was 0.0913 (active). For the same compound, the normalized growth (locus YLR357W, strain rsc2, hits give low values) was 0.133 (active), the normalized growth (locus YLR370C, strain arc18, hits give low values) was 0.0613 (active) and the normalized growth (locus YLR371W, strain rom2, hits give low values) was 0.997. The normalized growth (locus YLR384C, strain iki3, hits give low values) was 0.0647 (active), the normalized growth (locus YLR418C, strain cdc73, hits give low values) was 0.967 and the normalized growth (locus YML016C, strain PPZ1, hits give low values) was 0.997. For the same compound, the normalized growth (locus YML032C, strain rad52, hits give low values) was 1.01, the normalized growth (locus YML120C, strain ndi1, hits give low values) was 0.0595 (active) and the normalized growth (locus YML124C, strain tub3, hits give low values) was 0.994. The normalized growth (locus YMR058W, strain fet3, hits give low values) was 0.0623 (active), the normalized growth (locus YMR078C, strain ctf18, hits give low values) was 0.978 and the normalized growth (locus YMR125W, strain sto1, hits give low values) was 0.309 (active). The normalized growth (locus YMR129W, hits give low values) was 0.0614 (active), the normalized growth (locus YMR205C, strain PFK2, hits give low values) was 0.193 (active) and the normalized growth (locus YMR223W, strain ubp8, hits give low values) was 0.978. For the same compound, the normalized growth (locus YMR231W, strain pep5, hits give low values) was 0.095 (active), the normalized growth (locus YMR263W, strain SAP30, hits give low values) was 0.991 and the normalized growth (locus YMR307W, strain GAS1, hits give low values) was 1.01 and 0.995 and 1.02. The normalized growth (locus YNL067W, strain RPL9B, hits give low values) was 0.973, the normalized growth (locus YNL071W, strain lat1, hits give low values) was 0.0658 (active) and the normalized growth (locus YNL128W, strain TEP1, hits give low values) was 1.02 and 0.999. The normalized growth (locus YNL153C, strain GIM3, hits give low values) was 0.983 and 1.03, the normalized growth (locus YNL175C, strain NOP13, hits give low values) was 0.978 and 1.02 and the normalized growth (locus YNL183C, strain NPR1, hits give low values) was 1. For the same compound, the normalized growth (locus YNL197C, strain WHI3, hits give low values) was 1.01 and 0.977, the normalized growth (locus YNL209W, strain ssb2, hits give low values) was 0.0612 (active) and the normalized growth (locus YNL224C, strain SQS1, hits give low values) was 0.978 and 1.01. For the same compound, the normalized growth (locus YNL233W, strain BNI4, hits give low values) was 0.972, the normalized growth (locus YNL248C, strain rpa49, hits give low values) was 0.0783 (active) and the normalized growth (locus YNL250W, strain rad50, hits give low values) was 1.01. It also gave a normalized growth (locus YNL271C, strain bni1, hits give low values) of 0.996, a normalized growth (locus YNL298W, strain CLA4, hits give low values) of 0.997 and a normalized growth (locus YNL307C, strain MCK1, hits give low values) of 0.999. The normalized growth (locus YNL322C, strain KRE1 (second series), hits give low values) was 0.0713 (active), the normalized growth (locus YNL322C, strain KRE1, hits give low values) was 0.977 and 1.02 and the normalized growth (locus YNR049C, strain mso1, hits give low values) was 0.0601 (active). For the same compound, the normalized growth (locus YNR052C, strain pop2, hits give low values) was 0.997, the normalized growth (locus YOL012C, strain htz1) was 0.863 and the normalized growth (locus YOL147C, strain pex11, hits give low values) was 0.984. For the same compound, the normalized growth (locus YOR001W, strain rrp6, hits give low values) was 0.0692 (active), the normalized growth (locus YOR061W, strain CKA2, hits give low values) was 0.998 and the normalized growth (locus YOR069W, strain VPS5, hits give low values) was 0.996. The normalized growth (locus YOR070C, strain gyp1, hits give low values) was 0.0654 (active), the normalized growth (locus YOR080W, strain dia2, hits give low values) was 0.0699 (active) and the normalized growth (locus YOR083W, strain WHI5 (second series), hits give low values) was 1 and 0.957. For the same compound, the normalized growth (locus YOR083W, strain WHI5, hits give low values) was 0.227 (active), the normalized growth (locus YOR106W, strain vam3, hits give low values) was 0.0676 (active) and the normalized growth (locus YOR136W, strain idh2, hits give low values) was 1.01. The normalized growth (locus YOR144C, strain elg1, hits give low values) was 0.996, the normalized growth (locus YOR184W, strain ser1, hits give low values) was 0.995 and the normalized growth (locus YOR231W, strain MKK1, hits give low values) was 1.02. The normalized growth (locus YOR265W, strain rbl2, hits give low values) was 0.0664 (active), the normalized growth (locus YOR270C, strain vph1, hits give low values) was 0.0928 (active) and the normalized growth (locus YOR290C, strain snf2, hits give low values) was 0.0671 (active). For the same compound, the normalized growth (locus YOR316C, strain cot1, hits give low values) was 1, the normalized growth (locus YPL051W, strain arl3, hits give low values) was 0.0788 (active) and the normalized growth (locus YPL078C, strain atp4, hits give low values) was 0.0695 (active). For the same compound, the normalized growth (locus YPL106C, strain sse1, hits give low values) was 0.117 (active), the normalized growth (locus YPL240C, strain hsp82, hits give low values) was 0.278 (active) and the normalized growth (locus YPL241C, strain CIN2, hits give low values) was 0.995 and 1.01. For the same compound, the normalized growth (locus YPL256C, strain CLN2, hits give low values) was 0.991, the normalized growth (locus YPR119W, strain clb2, hits give low values) was 0.997 and the normalized growth (locus YPR141C, strain kar3, hits give low values) was 0.962. The normalized growth (locus YPR163C, strain tif3, hits give low values) was 0.989, the normalized growth (locus YPR167C, strain met16, hits give low values) was 1.01 and the normalized growth (strain wtn01, hits give low values) was 0.996.
